Source: PubChem BioAssay (NCATS)
Several values for one entry are separate records, joined by “and”; a condition that tells them apart may be missing. Equal entries are not always repeated. Records with an inconclusive call do not appear. A call without a number means that no potency is given here. Activity calls are given as the source filed them. Unless noted, the call rests on the fitted dose curve; in most records, active means well fitted curve in the direction sought with a large enough effect; inconclusive means small, poorly fitted or top-dose-only effect, or another doubt; inactive means no such curve, though single readings can be large; an effect the other way counts as inactive or inconclusive.

Assays:
[1] = Natriuretic polypeptide receptor (hNpr1) antagonism - Pilot counterscreen GloSensor control cell line (AID 1347045; calls by dose curve; further: potency means the concentration at half of the fitted maximal effect)
Outline: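 Luminescence was read before and 20 min after adding 50 uM SNP, which stimulates soluble guanylyl cyclase. The HEK293 cells expressing the GloSensor cGMP sensor had been preloaded with 2% reagent for 2 h and treated with compound.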

[2] = target: Atrial natriuretic peptide receptor 1 (Homo sapiens) (UniProt P16066); test: Natriuretic polypeptide receptor (hNpr1) antagonism - Pilot screen (AID 1347049; calls by dose curve;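 further: agonist-evoked cGMP luminescence read 20 min after hNppA addition; series mostly up to about 58 µM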)
Atrial natriuretic peptide receptor 1 (Homo sapiens), sequence (P16066 whole entry, looked up): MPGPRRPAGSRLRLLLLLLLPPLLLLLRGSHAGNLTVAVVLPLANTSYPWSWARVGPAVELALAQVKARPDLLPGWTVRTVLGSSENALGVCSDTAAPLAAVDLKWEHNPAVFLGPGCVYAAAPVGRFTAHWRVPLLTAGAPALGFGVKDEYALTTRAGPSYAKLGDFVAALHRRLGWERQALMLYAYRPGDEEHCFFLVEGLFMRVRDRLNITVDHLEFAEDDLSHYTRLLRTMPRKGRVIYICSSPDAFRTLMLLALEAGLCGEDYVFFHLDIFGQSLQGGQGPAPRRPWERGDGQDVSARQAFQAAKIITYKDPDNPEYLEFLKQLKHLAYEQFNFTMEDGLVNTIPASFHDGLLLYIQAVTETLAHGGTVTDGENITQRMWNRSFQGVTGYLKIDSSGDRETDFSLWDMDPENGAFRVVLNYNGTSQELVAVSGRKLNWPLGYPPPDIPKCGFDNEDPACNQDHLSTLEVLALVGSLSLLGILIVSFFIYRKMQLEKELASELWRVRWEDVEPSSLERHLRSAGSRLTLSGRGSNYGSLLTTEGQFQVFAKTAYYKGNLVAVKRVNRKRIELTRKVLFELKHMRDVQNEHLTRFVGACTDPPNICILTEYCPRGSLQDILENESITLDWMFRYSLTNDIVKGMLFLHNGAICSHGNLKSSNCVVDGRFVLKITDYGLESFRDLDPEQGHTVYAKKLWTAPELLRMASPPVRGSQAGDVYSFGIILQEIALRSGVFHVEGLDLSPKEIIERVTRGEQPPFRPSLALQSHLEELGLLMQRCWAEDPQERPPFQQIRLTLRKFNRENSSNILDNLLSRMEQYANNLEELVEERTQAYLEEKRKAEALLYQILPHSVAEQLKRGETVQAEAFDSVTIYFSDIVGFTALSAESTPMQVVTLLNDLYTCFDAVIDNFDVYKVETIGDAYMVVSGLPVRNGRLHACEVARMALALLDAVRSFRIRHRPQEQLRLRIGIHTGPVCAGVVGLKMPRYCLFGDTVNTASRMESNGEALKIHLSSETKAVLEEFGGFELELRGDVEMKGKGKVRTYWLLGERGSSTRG
Outline: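 Readout is cGMP-driven firefly luciferase luminescence in HEK293 cells carrying hNpr1 and a PDE5-domain GloSensor, read before and 20 min after 0.1 nM hNppA stimulation. Cells had 2% substrate reagent for 2 h and test compound for 30 min.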

[3] = target: Atrial natriuretic peptide receptor 2 (Homo sapiens) (UniProt P20594); test: Natriuretic polypeptide receptor (hNpr2) antagonism - Pilot subtype selectivity assay (AID 1347050; calls by dose curve; further: potency means the concentration at half of the fitted maximal effect)
Atrial natriuretic peptide receptor 2 (Homo sapiens), sequence (P20594 whole entry, looked up): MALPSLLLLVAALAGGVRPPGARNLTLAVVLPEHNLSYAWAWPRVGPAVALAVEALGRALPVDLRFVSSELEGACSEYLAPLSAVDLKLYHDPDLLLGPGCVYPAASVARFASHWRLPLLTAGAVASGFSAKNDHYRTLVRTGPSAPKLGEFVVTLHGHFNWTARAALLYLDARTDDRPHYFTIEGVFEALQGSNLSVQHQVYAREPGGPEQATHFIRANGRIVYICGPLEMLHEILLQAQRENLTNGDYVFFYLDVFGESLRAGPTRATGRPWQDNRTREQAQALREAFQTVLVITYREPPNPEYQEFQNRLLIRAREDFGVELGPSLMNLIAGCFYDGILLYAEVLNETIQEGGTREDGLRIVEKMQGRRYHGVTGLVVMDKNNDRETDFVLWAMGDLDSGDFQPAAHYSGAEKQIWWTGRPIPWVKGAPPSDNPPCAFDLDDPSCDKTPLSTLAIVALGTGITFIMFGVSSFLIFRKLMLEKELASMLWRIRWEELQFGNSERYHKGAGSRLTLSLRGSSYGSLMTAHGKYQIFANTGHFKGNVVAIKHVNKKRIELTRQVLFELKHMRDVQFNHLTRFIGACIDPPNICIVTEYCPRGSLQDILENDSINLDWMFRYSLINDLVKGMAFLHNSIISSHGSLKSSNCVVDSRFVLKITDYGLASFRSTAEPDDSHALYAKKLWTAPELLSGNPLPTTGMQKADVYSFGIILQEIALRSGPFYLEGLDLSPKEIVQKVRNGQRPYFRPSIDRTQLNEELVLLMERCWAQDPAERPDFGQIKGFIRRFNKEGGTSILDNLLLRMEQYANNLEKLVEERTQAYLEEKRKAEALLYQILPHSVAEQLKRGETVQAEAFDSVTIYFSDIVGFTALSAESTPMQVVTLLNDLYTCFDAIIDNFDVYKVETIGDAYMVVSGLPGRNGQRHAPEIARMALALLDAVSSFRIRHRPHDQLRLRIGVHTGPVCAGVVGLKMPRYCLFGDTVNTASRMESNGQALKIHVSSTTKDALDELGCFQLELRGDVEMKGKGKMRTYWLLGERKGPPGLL
Outline: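 Pilot selectivity screen against hNpr2: HEK293 cGMP-sensor cells are treated with LOPAC1280 compounds, then with hNppC peptide at 1 nM final. The cGMP-driven luminescence change over 20 min at room temperature is the read-out.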

[4] = target: T1, Tyrosine-protein phosphatase non-receptor type substrate 1 (Homo sapiens) + Leukocyte surface antigen CD47 (Homo sapiens) (UniProt P78324+Q08722); test: CD47-SIRPalpha protein protein interaction - LANCE assay qHTS validation (AID 1347057; active means well fitted curve in the direction sought with a large enough effect in the signal ratio, with a control signal flat, not every such curve was filed as active; the % refers to the signal ratio; further: series mostly up to about 38 µM)
T1 sequence (P78324 whole entry, looked up): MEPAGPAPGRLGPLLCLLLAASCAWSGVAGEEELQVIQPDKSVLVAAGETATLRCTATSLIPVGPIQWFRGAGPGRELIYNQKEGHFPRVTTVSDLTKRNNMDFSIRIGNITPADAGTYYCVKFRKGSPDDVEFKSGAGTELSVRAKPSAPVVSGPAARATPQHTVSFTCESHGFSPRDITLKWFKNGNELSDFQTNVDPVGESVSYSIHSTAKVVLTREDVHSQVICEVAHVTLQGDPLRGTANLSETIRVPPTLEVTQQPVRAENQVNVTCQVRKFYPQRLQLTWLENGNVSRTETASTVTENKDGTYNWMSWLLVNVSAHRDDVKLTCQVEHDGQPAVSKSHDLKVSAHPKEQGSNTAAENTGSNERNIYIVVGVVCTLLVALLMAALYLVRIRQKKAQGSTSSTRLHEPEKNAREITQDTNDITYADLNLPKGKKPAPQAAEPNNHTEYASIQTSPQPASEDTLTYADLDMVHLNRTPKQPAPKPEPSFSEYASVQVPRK
T1 sequence (Q08722 whole entry, looked up): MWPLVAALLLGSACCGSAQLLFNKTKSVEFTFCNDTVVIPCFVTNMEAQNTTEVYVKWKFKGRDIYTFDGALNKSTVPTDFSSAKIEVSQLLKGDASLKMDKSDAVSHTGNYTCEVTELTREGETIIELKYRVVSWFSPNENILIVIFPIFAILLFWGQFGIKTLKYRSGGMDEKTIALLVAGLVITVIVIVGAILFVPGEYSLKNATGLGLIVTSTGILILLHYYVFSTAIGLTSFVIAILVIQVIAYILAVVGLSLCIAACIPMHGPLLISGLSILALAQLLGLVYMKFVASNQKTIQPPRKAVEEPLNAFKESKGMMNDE
Outline: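 First, His-tagged CD47 and Eu-labelled anti-His antibody met the compound for 30 min; next, site-specifically biotinylated SIRPalpha was added for 30 min; finally streptavidin-APC was added before reading the TR-FRET ratio.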

[5] = target: T1, Tyrosine-protein phosphatase non-receptor type substrate 1 (Homo sapiens) + Leukocyte surface antigen CD47 (Homo sapiens); test: CD47-SIRPalpha protein protein interaction - HTRF assay qHTS validation (AID 1347058; active means well fitted curve in the direction sought with a large enough effect in the signal ratio, not every such curve was filed as active; the % refers to the signal ratio;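 further: recombinant soluble extracellular CD47 with His tag and biotinylated SIRPalpha domains; series mostly up to about 38 µM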)
Outline: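 TR-FRET read (Ch1/Ch2 ratio) of soluble extracellular CD47 and Avi-biotinylated SIRPalpha domains in PBS pH 7.4 with 0.05% IGEPAL; 7-point compound titration. Sequential 30 min room-temperature steps; non-biotinylated SIRPalpha as control inhibitor.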

[6] = target: T1, Tyrosine-protein phosphatase non-receptor type substrate 1 (Homo sapiens) + Leukocyte surface antigen CD47 (Homo sapiens); test: CD47-SIRPalpha protein protein interaction - Alpha assay qHTS validation (AID 1347059);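 further: bead proximity luminescence from CD47 binding SIRPalpha after compound preincubation with SIRPalpha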; further: potency means the concentration at half of the fitted maximal effect
Outline: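 Binding is measured by AlphaScreen proximity: Ni-NTA acceptor beads capture His-CD47, streptavidin donor beads capture biotin-SIRPalpha. Each of three additions (SIRPalpha with compound, CD47, beads) incubates 30 min at room temperature protected from light.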

[7] = target: Parathyroid hormone/parathyroid hormone-related peptide receptor (Homo sapiens) (UniProt Q03431); test: qHTS for PTHR1 Agonists: Optimization Screen against the NCGC LOPAC library (AID 1347079);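 further: GloSensor cAMP luminescence in HEK-293 GP2 cells expressing human PTHR1 with IBMX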
Parathyroid hormone/parathyroid hormone-related peptide receptor (Homo sapiens), sequence (Q03431 whole entry, looked up): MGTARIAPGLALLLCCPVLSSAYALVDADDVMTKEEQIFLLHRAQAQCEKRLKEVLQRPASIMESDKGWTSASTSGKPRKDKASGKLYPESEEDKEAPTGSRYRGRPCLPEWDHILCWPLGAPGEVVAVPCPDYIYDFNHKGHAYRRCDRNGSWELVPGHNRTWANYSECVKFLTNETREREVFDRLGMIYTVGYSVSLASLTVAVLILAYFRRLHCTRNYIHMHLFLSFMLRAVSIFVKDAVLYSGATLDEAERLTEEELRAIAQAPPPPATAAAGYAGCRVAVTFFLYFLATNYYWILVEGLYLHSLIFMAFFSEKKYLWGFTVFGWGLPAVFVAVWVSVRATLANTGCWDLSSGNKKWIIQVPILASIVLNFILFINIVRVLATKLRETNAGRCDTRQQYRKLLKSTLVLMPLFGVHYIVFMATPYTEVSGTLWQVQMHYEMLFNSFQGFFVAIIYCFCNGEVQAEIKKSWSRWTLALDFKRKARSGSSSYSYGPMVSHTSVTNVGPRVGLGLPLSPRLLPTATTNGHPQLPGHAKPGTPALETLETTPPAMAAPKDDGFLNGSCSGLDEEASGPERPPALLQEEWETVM
Outline: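 Agonist readout: GloSensor cAMP luminescence, read after 15 min at room temperature. HEK-293-derived GP2 line carries PTHR1; compounds tested as a titration for 1 hr at 37C in presence of IBMX. M-PTH (1-15) served as control.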

[8] = qHTS of pediatric cancer cell lines to identify multiple opportunities for drug repurposing: Primary screen for TC32 cells (AID 1347089); further: nearly all actives have a fitted effect of over 60% in size; further: potency means the concentration at half of the fitted maximal effect
Outline: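 In the primary qHTS, MIPE compounds were tested at 11 concentrations (0.78 nM to 46 µM) and NPC compounds at 8 (0.59 nM to 46 µM) on TC32 cells for 48 h. CellTiter-Glo luminescence gave viability.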

[9] = qHTS of pediatric cancer cell lines to identify multiple opportunities for drug repurposing: Primary screen for SJ-GBM2 cells (AID 1347091); further: potency means the concentration at half of the fitted maximal effect
Outline: (§1)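 Cell viability, CellTiter-Glo luminescence; 500-1,000 cells/well, 8- or 11-point titration, 48 h compound exposure at 37 degrees C, 5% CO2. Controls: DMSO neutral, bortezomib 2.3 µM final as positive.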

[10] = qHTS of pediatric cancer cell lines to identify multiple opportunities for drug repurposing: Primary screen for A673 cells (AID 1347092); further: nearly all actives have a fitted effect of over 45% in size; further: potency means the concentration at half of the fitted maximal effect
Outline: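 48 h compound exposure, A673, 500-1,000 cells/well, 37 degrees C/5% CO2. MIPE: 11-point, 0.78 nM-46 µM; NPC: 8-point, 0.59 nM-46 µM (final). Readout CellTiter-Glo luminescence after 15 min RT.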

[11] = qHTS of pediatric cancer cell lines to identify multiple opportunities for drug repurposing: Primary screen for SK-N-MC cells (AID 1347093); further: potency means the concentration at half of the fitted maximal effect
Outline: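 Metabolically active cells were quantified by ATP-dependent luminescence (CellTiter-Glo, 15 min at room temperature) following 48 h treatment. Cells had been plated at 500-1,000 per well and settled for 5 h beforehand.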

[12] = qHTS of pediatric cancer cell lines to identify multiple opportunities for drug repurposing: Primary screen for BT-37 cells (AID 1347094); further: potency means the concentration at half of the fitted maximal effect
Outline: (§2)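 Following a 5-hour attachment period, cells at 500-1,000/well received compounds and were cultured for 48 hours. CellTiter-Glo was added and luminescence read to estimate viable, metabolically active cells.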

[13] = qHTS of pediatric cancer cell lines to identify multiple opportunities for drug repurposing: Primary screen for NB-EBc1 cells (AID 1347095); further: potency means the concentration at half of the fitted maximal effect
Outline: as §2

[14] = qHTS of pediatric cancer cell lines to identify multiple opportunities for drug repurposing: Primary screen for U-2 OS cells (AID 1347096); further: nearly all actives have a fitted effect of over 50% in size
Outline: (§3)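 Cells (500-1,000/well) rested 5 h, then received compounds for 48 h; metabolically active cells were measured by CellTiter-Glo luminescence. Final concentrations spanned up to 46 µM (MIPE, 11-point) or 0.59 nM-46 µM (NPC, 8-point) in primary screens, 11-point in follow-ups.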

[15] = qHTS of pediatric cancer cell lines to identify multiple opportunities for drug repurposing: Primary screen for Saos-2 cells (AID 1347097); further: nearly all actives have a fitted effect of over 40% in size; further: potency means the concentration at half of the fitted maximal effect
Outline: as §2

[16] = qHTS of pediatric cancer cell lines to identify multiple opportunities for drug repurposing: Primary screen for NB1643 cells (AID 1347099); further: nearly all actives have a fitted effect of over 50% in size; further: potency means the concentration at half of the fitted maximal effect
Outline: as §2

[17] = qHTS of pediatric cancer cell lines to identify multiple opportunities for drug repurposing: Primary screen for LAN-5 cells (AID 1347100); further: potency means the concentration at half of the fitted maximal effect
Outline: as §3

[18] = NS1 protein of Zika virus - qHTS assay to identify small molecule inhibitors in human HEK 293 cells (AID 1347053); further: series mostly up to about 46 µM; nearly all actives have a fitted effect of over 55% in size
Outline: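 HEK 293 cells pretreated with compound for 1 h, then infected with ZIKV MR766 (MOI 0.5) for 24 h at 37 C. NS1 detected by TR-FRET with two anti-NS1 antibodies; normalized to uninfected (0%) and infected (100%) wells.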

[19] = qHTS of pediatric cancer cell lines to identify multiple opportunities for drug repurposing: Primary screen for SK-N-SH cells (AID 1347098); further: nearly all actives have a fitted effect of over 65% in size; further: potency means the concentration at half of the fitted maximal effect
Outline: as §3

[20] = qHTS of pediatric cancer cell lines to identify multiple opportunities for drug repurposing: Primary screen for DAOY cells (AID 1347090); further: nearly all actives have a fitted effect of over 55% in size; further: potency means the concentration at half of the fitted maximal effect
Outline: as §1

SMILES | Potency [1] | Potency [2] | Potency [3] | outcome [4] | outcome [5] | Potency [6] | Potency [7] | Potency [8] | Potency [9] | Potency [10] | Potency [11] | Potency [12] | Potency [13] | Potency [14] | Potency [15] | Potency [16] | Potency [17] | Potency [18] | Potency [19] | Potency [20]
CN1C2CCC1CC(OC(=O)C(CO)c1ccccc1)C2 (stereo unspecified) | inactive | inactive | inactive | inactive | inactive | inactive | inactive | inactive | inactive | inactive | inactive | inactive | inactive | inactive | inactive | inactive | inactive | – | – | –
COc1ccc(C2CNC(=O)C2)cc1OC1CCCC1 (stereo unspecified) | inactive | inactive | inactive | inactive | inactive | inactive | inactive | inactive | inactive | inactive | inactive | inactive | – | – | inactive | inactive | inactive | inactive | inactive | –
Cn1c(=O)c2[nH]cnc2n(C)c1=O | inactive | inactive | inactive | inactive | – | – | – | inactive | inactive | inactive | – | inactive | – | – | inactive | inactive | inactive | inactive | inactive | inactive
Fc1ccc([C@@H]2CCNC[C@H]2COc2ccc3c(c2)OCO3)cc1 | inactive | inactive | – | inactive | – | – | – | inactive | – | – | inactive | inactive | inactive | inactive | inactive | inactive | inactive | inactive | inactive | inactive
CCCNCC(O)COc1ccccc1C(=O)CCc1ccccc1 (stereo unspecified) | inactive | – | inactive | inactive | inactive | – | – | inactive | inactive | inactive | – | inactive | – | inactive | inactive | inactive | – | inactive | 21.7 µM (active) | –
O=C1c2c(O)ccc(O)c2C(=O)c2c(NCCNCCO)ccc(NCCNCCO)c21 | 10.4 µM (active) | – | – | – | – | 0.826 µM (active) | inactive | 658 nM (active) and 59.2 nM (active) | 332 nM (active) and 422 nM (active) | 590 nM (active) and 168 nM (active) | 235 nM (active) and 1 nM (active) | 243 nM (active) and 38.9 nM (active) | 74.3 nM (active) and 59.6 nM (active) | – | 1.66 µM (active) and 1.68 µM (active) | 469 nM (active) and 668 nM (active) | 0.0833 µM (active) | – | 383 nM (active) and 486 nM (active) | 2.96 µM (active) and 2.66 µM (active)
NCCc1cnc[nH]1 | inactive | – | inactive | inactive | inactive | – | inactive | inactive | inactive | inactive | inactive | inactive | inactive | inactive | inactive | inactive | inactive | – | inactive | inactive
COc1ccccc1OCC(O)CN1CCN(CC(=O)Nc2c(C)cccc2C)CC1 (stereo unspecified) | inactive | – | inactive | inactive | inactive | inactive | – | inactive | inactive | inactive | – | inactive | – | – | inactive | inactive | inactive | inactive | inactive | inactive
NC(=O)OCC(COC(N)=O)c1ccccc1 | inactive | – | inactive | inactive | inactive | inactive | inactive | inactive | inactive | inactive | inactive | inactive | – | inactive | – | inactive | inactive | – | inactive | –
COc1cc2nc(N(C)CCCNC(=O)C3CCCO3)nc(N)c2cc1OC (stereo unspecified) | – | inactive | inactive | inactive | inactive | inactive | inactive | inactive | inactive | inactive | inactive | inactive | inactive | inactive | inactive | – | inactive | inactive | inactive | –
COc1cc2nc(N3CCN(C(=O)c4ccco4)CC3)nc(N)c2cc1OC | inactive | – | inactive | inactive | inactive | – | – | inactive | inactive | 14.8 µM (active) | 11.8 µM (active) | 24.3 µM (active) | inactive | – | – | 26.4 µM (active) | 14.8 µM (active) | – | 27.1 µM (active) | –
COc1ccccc1N1CCN(CC(O)COc2cccc3ccccc23)CC1 (stereo unspecified) | inactive | – | inactive | inactive | inactive | – | inactive | – | inactive | inactive | inactive | inactive | – | inactive | – | – | inactive | inactive | – | inactive
CN(C)CCC=C1c2ccccc2C=Cc2ccccc21 | inactive | – | 16.5 µM (active) | inactive | inactive | – | inactive | inactive | – | – | – | inactive | – | – | 29.6 µM (active) | – | inactive | – | 27.3 µM (active) | inactive
OCCN(CCO)c1nc(N2CCCCC2)c2nc(N(CCO)CCO)nc(N3CCCCC3)c2n1 | inactive | – | inactive | – | – | – | – | inactive | inactive | – | 23.5 µM (active) | inactive | inactive | – | – | – | inactive | – | – | –
CCc1cccc2c3c([nH]c12)C(CC)(CC(=O)O)OCC3 (stereo unspecified) | inactive | – | inactive | inactive | inactive | – | inactive | inactive | inactive | inactive | inactive | inactive | inactive | inactive | inactive | inactive | inactive | inactive | inactive | inactive
C[C@](N)(Cc1ccc(O)c(O)c1)C(=O)O | inactive | – | inactive | inactive | inactive | – | inactive | inactive | inactive | – | inactive | inactive | – | inactive | inactive | inactive | inactive | inactive | – | inactive
CN1CCC(=C2c3ccccc3C=Cc3ccccc32)CC1 | inactive | – | 11.7 µM (active) | inactive | – | – | – | inactive | inactive | 18.7 µM (active) | – | – | inactive | inactive | – | – | – | inactive | 24.1 µM (active) | inactive
O=c1[nH]cc(F)c(=O)[nH]1 | inactive | – | inactive | inactive | inactive | – | inactive | inactive | inactive | – | – | – | – | – | inactive | – | 7.43 µM (active) | inactive | – | inactive
CN(C)c1nc(N(C)C)nc(N(C)C)n1 | inactive | – | inactive | inactive | inactive | – | – | inactive | inactive | inactive | – | inactive | – | – | inactive | inactive | inactive | – | inactive | inactive
